From PubChem BioAssay (Tox21)
Inconclusive results are not listed. Where a call stands in place of a potency, no number is given. Unmarked numbers belong to inactive results. The source made the active and inactive calls. The call rests on the fitted dose curve; in most records, active means well fitted inhibition curve with a large enough effect in the repeat runs; inconclusive means weak or mixed curves; inactive means no such curve, though single readings can be large or run the other way.

Each compound was assayed against Cytochrome P450 1A2 (Homo sapiens) (UniProt P05177) (assay: Cytochrome P450 Family 1 Subfamily A Member 2 (CYP1A2) small molecule antagonists: luciferase reporter qHTS assay (AID 1671199; further: nearly all actives have a fitted effect of over 50% in size)). Settings: P450-Glo CYP1A2 enzyme, luciferin luminescence, 1 h; series mostly up to 53 µM.
Description: National Center for Advancing Translational Sciences [NCATS]
U.S. Environmental Protection Agency [EPA]
National Institutes of Environmental Health Sciences [NIEHS]
National Toxicology Program [NTP]
U.S. Food and Drug Administration [FDA]
Cytochrome P450 (CYP) enzymes are membrane-bound hemeproteins that play a key role in metabolism of drugs and xenobiotics. Evaluation of the effect of chemicals on CYP isozymes is useful to minimize the adverse drug reactions and toxicities in drug development process. Tox21 chemicals were tested for their effect on CYP enzyme activities by using P450-Glo (TM) screening systems (Promega Corporation, Madison, WI). These systems provide a luminescent method containing proluciferin substrates and are converted to luciferin products by CYP isozymes. The luciferin products formed are detected with a luciferin detection reagent, and the amount of light produced is proportional to CYP activity. P450-Glo (TM) CYP1A2 screening system (Catalog. No. V9770) was used to detect the compounds that interfere in CYP1A2 activity. The positive control compound used for CYP1A2 assay is furafylline (Sigma-Aldrich, St. Louis, MO).
Tox21 Assay Protocol Summary:
Two ul of enzyme-substrate mix was dispensed into medium binding white/solid 1536-well plates (Greiner Bio-One North America Inc., Monroe, NC) using a BioRaptr Flying Reagent Dispenser (FRD, Beckman Coulter, Brea, CA). Compounds dissolved in DMSO and positive control (furafyllline) were transferred to the assay plates at 23 nl using a Pintool station (Wako, San Diego, CA). The assay plates were incubated at room temperature for 10 min. Then 2 ul of NADPH regeneration solution was added to each well of the assay plates using an FRD and incubated at room temperature for 1 h. The reaction was stopped by adding 4 ul of detection reagent using an FRD and after 20 min incubation at room temperature the luminescence signal was measured using a ViewLux plate reader (Perkin Elmer, Shelton, CT). Data were expressed as relative luminescence units.
Potency means the concentration at half of the fitted maximal effect.

Cytochrome P450 1A2 (Homo sapiens), sequence (P05177 whole entry, looked up): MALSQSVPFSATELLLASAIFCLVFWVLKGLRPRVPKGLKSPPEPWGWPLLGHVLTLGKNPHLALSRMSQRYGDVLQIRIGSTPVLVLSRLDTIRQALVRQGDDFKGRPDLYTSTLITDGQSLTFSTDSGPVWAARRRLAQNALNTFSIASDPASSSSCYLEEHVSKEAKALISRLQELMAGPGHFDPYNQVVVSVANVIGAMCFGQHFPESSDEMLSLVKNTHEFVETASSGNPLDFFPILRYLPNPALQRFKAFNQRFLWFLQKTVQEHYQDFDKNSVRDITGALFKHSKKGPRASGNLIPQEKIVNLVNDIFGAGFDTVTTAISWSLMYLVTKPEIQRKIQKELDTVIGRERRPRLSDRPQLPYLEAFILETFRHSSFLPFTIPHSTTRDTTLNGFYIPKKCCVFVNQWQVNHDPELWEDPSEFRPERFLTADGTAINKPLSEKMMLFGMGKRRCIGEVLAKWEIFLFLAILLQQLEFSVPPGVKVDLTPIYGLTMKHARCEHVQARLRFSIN

Structure (SMILES)	Potency	activity change, negative = inhibition
CCc1cc(C2=C(C(=O)O)N(c3ccccc3C(F)(F)F)S(=O)(=O)c3ccccc32)cc2c1OCO2	inactive	–
CC(C)(C)Cl	inactive	–
C[Si](C)(CCCN)O[Si](C)(C)CCCN	25.2 µM (active)	–
CCC(CC)Nc1ccc(C)c(C)c1	5.64 µM (active)	–
Cc1[nH]c(C)c(Cl)c(=O)c1Cl	inactive	–
Brc1c2ccccc2c(Br)c2ccccc12	0.719 µM (active)	–
Cc1ccc(N=Nc2c(O)c(C(=O)O)cc3ccccc23)c(S(=O)(=O)O)c1	inactive	–
CC1(c2ccccc2)OC(C(=O)O)=CC1=O (stereo not given)	inactive	–
CCOC(=O)Cc1cccc2ccccc12	15.9 µM (active)	–
Cc1ccc(C(=O)Oc2ccc(C(O)CNC(C)(C)C)cc2OC(=O)c2ccc(C)cc2)cc1 (stereo not given)	inactive	–
OCCN1CCN(CCCN2c3ccccc3C=Cc3ccccc32)CC1	inactive	–
O=C1CCCCCCCCCCCC(=O)OCCO1	39.9 µM (active)	–
CCOC(=O)C(O)c1ccccc1 (stereo not given)	inactive	–
CCOC(=O)C(F)(F)F	inactive	–
O=C(O)c1ccccc1Cl	inactive	–
Cn1c(=O)cc(Oc2ccc(F)cc2F)c2cnc(NCC(C)(C)O)nc21	28.3 µM (active)	–
C/C=C/C=C/CO	inactive	–
CN1Cc2cc(C(=O)N3CCC(C4CCNCC4)CC3)ccc2NC(CC(=O)O)C1=O (stereo not given)	inactive	–
N=c1ccn2c(n1)O[C@H]1[C@H](O)[C@@H](CO)O[C@H]12	inactive	–
C=C1C(=C/C=C2\CCC[C@]3(C)[C@@H]([C@H](C)/C=C/[C@@H](O)C4CC4)CC[C@@H]23)C[C@@H](O)C[C@@H]1O	inactive	–

Structure (SMILES)	Potency	activity change, negative = inhibition
COc1ccc(C(=O)N2CCN(CC(=O)N3CCOCC3)CC2)cc1	inactive	–
NCC(=O)CCC(=O)O	inactive	–
O=C1OC(=O)C2C3C=CC(C3)C12 (stereo not given)	inactive	–
CC1=CC=C(C(C)C)CC1	31.7 µM (active)	–
CCc1c(C(=O)NN2CCCCC2)nn(-c2ccc(Cl)cc2Cl)c1-c1ccc(Br)cc1	inactive	–
CC(C)(CO)[N+](=O)[O-]	inactive	–
C=C(C)C(=O)OCCOCC	40.1 µM (active)	–
CCCC(=O)Nc1ccc(O)c(C(C)=O)c1	9.77 µM (active)	–
CCCCCCCCO[C@@H]1O[C@H](CO)[C@@H](O)[C@H](O)[C@H]1O	inactive	–
CC[N+]1(CC)CCC(=C(c2ccccc2)c2ccccc2)C1C (stereo not given)	inactive	–
CC(C)(COC(=O)c1ccccc1)COC(=O)c1ccccc1	39.9 µM (active)	–
CC[N+](C)(CC)CCOC(=O)C(O)(c1ccccc1)C1CCCCC1 (stereo not given)	inactive	–
CCOc1ccc(N)c([N+](=O)[O-])c1	1.78 µM (active)	–
O=C(O)CNCC(=O)O	–	-1.26% [at 10.5 µM]
CN(C)c1ccc(C(c2ccccc2)c2ccc(N(C)C)cc2)cc1	14.2 µM (active)	–
CCCCC(CC)COC(=O)COc1ccc(Cl)cc1Cl (stereo not given)	25.6 µM (active)	–
CC(C)OC(=O)C(C)N(C(=O)c1ccccc1)c1ccc(F)c(Cl)c1 (stereo not given)	63.3 µM (active)	–
CCCCCC[C@@H](O)C/C=C\CCCCCCCC(=O)OC	35.7 µM (active)	–
O=[N+]([O-])c1ccc(NCCO)c(OCCO)c1	17.9 µM (active)	–
CCCCCCc1ccc(-c2ccc(C#N)cc2)cc1	31.2 µM (active)	–
